Test results from ChEMBL document CHEMBL3988442, “University of Dundee, Small-Polar-MMV Screening Library” (2021).
For some assays here: Potency and affinity values are given separately.

What was measured:
Parameters in all cases: scale not given: direction of the effect not stated beside the values
[1] = target: Protein translocase subunit SecA (Escherichia coli (strain K12)) (UniProt P10408); test: Assay to Identify E. coli SecA ATPase Inhibitors; assay type: functional; details: 30 µM
[2] = target: T1, Ubiquitin-activating enzyme e1, putative (Leishmania donovani (strain BPK282A1)) (UniProt E9BSI1); test: Leishmania donovani Ubiquitin Activating Enzyme (LdE1); assay type: functional; details: 30 µM
T1 sequence (whole entry): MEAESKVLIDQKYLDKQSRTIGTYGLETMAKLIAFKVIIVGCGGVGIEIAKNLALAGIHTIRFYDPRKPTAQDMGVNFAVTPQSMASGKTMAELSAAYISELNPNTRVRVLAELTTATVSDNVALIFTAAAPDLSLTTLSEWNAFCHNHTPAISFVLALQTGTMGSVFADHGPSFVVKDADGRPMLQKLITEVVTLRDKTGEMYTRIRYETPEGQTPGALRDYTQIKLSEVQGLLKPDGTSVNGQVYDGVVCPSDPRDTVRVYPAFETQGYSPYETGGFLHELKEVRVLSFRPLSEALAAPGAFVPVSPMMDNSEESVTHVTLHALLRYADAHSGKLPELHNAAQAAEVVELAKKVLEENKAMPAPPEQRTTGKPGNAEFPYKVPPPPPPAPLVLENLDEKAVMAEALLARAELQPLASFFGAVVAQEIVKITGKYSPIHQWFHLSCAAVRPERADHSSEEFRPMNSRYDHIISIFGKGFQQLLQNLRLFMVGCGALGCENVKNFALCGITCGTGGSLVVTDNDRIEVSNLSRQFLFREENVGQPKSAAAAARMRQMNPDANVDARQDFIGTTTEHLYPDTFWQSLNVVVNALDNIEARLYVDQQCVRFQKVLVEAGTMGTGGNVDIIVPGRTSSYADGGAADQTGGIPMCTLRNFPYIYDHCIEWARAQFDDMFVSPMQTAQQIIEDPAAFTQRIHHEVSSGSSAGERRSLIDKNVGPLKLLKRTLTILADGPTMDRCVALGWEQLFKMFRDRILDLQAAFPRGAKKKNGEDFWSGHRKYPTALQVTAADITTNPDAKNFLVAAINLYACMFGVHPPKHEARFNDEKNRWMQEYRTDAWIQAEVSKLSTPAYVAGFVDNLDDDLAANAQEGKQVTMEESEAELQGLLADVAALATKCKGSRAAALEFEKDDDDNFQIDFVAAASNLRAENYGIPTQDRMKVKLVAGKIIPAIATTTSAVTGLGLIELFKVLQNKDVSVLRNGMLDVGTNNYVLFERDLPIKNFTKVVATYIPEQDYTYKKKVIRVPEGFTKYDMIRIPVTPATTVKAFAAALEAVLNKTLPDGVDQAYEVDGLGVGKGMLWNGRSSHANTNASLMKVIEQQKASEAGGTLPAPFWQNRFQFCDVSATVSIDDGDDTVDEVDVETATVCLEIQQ

[3] = target: T2, Aspartate--tRNA(Asp/Asn) ligase (Mycobacterium tuberculosis (strain ATCC 25618 / H37Rv)) (UniProt P9WFW3); test: Assay for Asp RNA synthetase-1 from Mycobacterium tuberculosis; assay type: functional; details: 30 µM; further: in the data most compounds retested in dose-response had high values
T2 sequence (whole entry): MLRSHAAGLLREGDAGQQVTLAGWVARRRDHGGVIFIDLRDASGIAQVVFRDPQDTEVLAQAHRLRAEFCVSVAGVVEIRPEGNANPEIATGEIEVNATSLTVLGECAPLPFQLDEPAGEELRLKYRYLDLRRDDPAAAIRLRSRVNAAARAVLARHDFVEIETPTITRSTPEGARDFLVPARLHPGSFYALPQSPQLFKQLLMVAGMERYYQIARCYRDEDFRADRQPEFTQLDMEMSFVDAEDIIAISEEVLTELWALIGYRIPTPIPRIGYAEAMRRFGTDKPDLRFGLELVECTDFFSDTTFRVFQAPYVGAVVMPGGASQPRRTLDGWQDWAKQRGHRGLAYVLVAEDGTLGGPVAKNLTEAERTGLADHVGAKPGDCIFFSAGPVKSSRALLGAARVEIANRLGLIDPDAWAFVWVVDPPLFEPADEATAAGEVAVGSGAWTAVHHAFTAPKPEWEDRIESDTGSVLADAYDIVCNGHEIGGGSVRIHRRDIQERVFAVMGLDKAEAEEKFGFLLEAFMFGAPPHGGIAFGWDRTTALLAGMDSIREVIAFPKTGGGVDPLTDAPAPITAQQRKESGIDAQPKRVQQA

[4] = target: AMP-activated protein kinase, AMPK (Homo sapiens) (UniProt P54646+O43741+P54619+Q9UGJ0+Q9Y478+Q13131+Q9UGI9); test: AMP-dependent Kinase enzyme assay. An in vitro enzyme assay that detects ADP turnover that is directly proportional to AMPK activity. This uses naive AMPK that is activated during the assay with MK-8722; assay type: functional; details: 30 µM
[5] = target: Sialic acid-binding Ig-like lectin 9 (Homo sapiens) (UniProt Q9Y336); test: Hs-Siglec9 ALPHAscreen SOP 20170721; details: 10 µM
Sialic acid-binding Ig-like lectin 9 (Homo sapiens), sequence (Q9Y336 whole entry): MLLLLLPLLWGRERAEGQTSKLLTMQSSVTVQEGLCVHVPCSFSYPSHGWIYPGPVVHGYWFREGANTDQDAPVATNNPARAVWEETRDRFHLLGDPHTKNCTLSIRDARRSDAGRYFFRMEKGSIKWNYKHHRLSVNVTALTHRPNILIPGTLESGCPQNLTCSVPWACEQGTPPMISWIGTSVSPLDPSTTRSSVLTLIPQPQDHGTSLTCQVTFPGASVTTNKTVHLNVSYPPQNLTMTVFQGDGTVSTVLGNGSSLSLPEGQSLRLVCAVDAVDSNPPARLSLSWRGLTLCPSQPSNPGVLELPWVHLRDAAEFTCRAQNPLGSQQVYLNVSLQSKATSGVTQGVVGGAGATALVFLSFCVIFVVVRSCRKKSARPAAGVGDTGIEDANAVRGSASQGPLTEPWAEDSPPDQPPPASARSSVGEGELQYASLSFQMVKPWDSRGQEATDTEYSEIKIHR

[6] = system: Trypanosoma cruzi; test: Trypanosoma cruzi phosphomannomutase and mannose-1-phosphate guanylyltransferase assay; assay type: functional; details: 10 µM
[7] = target: T3, Arginase-2, mitochondrial (Homo sapiens) (UniProt P78540); test: in vitro enzyme assay to detect the production of urea directly proportional to the activity of Arginase II; assay type: functional; further: in the data most compounds retested in dose-response had high values
T3 sequence (whole entry): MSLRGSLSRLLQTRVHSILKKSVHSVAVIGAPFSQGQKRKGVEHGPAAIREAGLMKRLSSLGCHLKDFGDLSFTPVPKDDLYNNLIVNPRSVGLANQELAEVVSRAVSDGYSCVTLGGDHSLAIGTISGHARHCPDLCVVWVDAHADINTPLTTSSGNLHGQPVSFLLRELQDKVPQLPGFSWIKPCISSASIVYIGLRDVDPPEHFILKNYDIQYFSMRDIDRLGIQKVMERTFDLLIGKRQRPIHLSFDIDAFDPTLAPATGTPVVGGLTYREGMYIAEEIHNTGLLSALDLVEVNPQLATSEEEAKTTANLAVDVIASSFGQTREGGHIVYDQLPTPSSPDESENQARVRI

[8] = target: T4, Proteasome subunit beta (Trypanosoma cruzi) (UniProt O96673); test: Trypanosoma cruzi proteasome chymotrypsin-like activity (TcProtChymo) assay.; further: in the data most compounds retested in dose-response had high values; assay type: functional; details: 9.37 µM
T4 sequence (whole entry): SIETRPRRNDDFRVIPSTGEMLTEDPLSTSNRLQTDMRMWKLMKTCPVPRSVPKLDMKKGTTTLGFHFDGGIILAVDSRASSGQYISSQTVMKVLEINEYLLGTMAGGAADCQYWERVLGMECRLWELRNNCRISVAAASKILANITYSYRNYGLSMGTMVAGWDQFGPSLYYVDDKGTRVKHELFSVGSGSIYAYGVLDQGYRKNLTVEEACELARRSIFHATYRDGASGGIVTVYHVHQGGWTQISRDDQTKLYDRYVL

[9] = species: Homo sapiens; test: To identify inhibition of the IFN signalling (Jak-Stat) pathway via expression of an eGFP reporter gene under the control of an IFN-stimulated response element (ISRE) containing MxA promoter.; assay type: functional; details: 30 µM
[10] = target: Shiga toxin 2 (Escherichia coli O157:H7) (UniProt P09385+P09386); test: E. coli 0.157:H7 Shiga Toxin SOP - stx2 screening assay; assay type: functional; details: 30 µM
[11] = target: T5, Tyrosyl-tRNA synthetase, putative (Trypanosoma cruzi (strain CL Brener)) (UniProt Q4DSP6); test: Trypanosoma cruzi tyrosyl tRNA synthetase (TcYRS) _High Tyrosine SOP; assay type: functional; details: 30 µM; further: in the data most compounds retested in dose-response had high values
T5 sequence (whole entry): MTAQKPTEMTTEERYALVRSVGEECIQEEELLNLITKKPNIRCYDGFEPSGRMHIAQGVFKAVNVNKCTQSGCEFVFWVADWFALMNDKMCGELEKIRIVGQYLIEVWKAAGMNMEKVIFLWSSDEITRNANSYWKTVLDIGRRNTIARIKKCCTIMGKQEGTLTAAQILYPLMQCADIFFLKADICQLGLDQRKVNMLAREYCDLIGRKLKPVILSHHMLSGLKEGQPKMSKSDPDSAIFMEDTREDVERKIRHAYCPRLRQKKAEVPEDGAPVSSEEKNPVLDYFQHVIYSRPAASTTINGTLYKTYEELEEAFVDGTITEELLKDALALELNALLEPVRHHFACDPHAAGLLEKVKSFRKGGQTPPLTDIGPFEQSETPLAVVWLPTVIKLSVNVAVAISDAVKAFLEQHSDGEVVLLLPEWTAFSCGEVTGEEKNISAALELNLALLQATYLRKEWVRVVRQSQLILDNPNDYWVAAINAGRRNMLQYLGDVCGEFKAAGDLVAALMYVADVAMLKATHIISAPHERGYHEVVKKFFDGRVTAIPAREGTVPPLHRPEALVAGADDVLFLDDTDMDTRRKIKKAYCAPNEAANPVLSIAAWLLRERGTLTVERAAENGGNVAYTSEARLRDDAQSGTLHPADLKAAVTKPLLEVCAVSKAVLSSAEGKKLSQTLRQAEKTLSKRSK

[12] = target: T5, Tyrosyl-tRNA synthetase, putative (Trypanosoma cruzi (strain CL Brener)); test: Trypanosoma cruzi tyrosyl tRNA synthetase (TcYRS) SOP; assay type: functional; details: 30 µM
[13] = target: Chromo domain-containing protein 1 (Saccharomyces cerevisiae (strain ATCC 204508 / S288c) (Baker's yeast)) (UniProt P32657); test: ScCHD-1 Enzyme Inhibition Assay; assay type: functional; details: 30 µM; further: in the data most compounds retested in dose-response had high values
Chromo domain-containing protein 1 (Saccharomyces cerevisiae (strain ATCC 204508 / S288c) (Baker's yeast)), sequence (P32657 whole entry, the tested form may be a part): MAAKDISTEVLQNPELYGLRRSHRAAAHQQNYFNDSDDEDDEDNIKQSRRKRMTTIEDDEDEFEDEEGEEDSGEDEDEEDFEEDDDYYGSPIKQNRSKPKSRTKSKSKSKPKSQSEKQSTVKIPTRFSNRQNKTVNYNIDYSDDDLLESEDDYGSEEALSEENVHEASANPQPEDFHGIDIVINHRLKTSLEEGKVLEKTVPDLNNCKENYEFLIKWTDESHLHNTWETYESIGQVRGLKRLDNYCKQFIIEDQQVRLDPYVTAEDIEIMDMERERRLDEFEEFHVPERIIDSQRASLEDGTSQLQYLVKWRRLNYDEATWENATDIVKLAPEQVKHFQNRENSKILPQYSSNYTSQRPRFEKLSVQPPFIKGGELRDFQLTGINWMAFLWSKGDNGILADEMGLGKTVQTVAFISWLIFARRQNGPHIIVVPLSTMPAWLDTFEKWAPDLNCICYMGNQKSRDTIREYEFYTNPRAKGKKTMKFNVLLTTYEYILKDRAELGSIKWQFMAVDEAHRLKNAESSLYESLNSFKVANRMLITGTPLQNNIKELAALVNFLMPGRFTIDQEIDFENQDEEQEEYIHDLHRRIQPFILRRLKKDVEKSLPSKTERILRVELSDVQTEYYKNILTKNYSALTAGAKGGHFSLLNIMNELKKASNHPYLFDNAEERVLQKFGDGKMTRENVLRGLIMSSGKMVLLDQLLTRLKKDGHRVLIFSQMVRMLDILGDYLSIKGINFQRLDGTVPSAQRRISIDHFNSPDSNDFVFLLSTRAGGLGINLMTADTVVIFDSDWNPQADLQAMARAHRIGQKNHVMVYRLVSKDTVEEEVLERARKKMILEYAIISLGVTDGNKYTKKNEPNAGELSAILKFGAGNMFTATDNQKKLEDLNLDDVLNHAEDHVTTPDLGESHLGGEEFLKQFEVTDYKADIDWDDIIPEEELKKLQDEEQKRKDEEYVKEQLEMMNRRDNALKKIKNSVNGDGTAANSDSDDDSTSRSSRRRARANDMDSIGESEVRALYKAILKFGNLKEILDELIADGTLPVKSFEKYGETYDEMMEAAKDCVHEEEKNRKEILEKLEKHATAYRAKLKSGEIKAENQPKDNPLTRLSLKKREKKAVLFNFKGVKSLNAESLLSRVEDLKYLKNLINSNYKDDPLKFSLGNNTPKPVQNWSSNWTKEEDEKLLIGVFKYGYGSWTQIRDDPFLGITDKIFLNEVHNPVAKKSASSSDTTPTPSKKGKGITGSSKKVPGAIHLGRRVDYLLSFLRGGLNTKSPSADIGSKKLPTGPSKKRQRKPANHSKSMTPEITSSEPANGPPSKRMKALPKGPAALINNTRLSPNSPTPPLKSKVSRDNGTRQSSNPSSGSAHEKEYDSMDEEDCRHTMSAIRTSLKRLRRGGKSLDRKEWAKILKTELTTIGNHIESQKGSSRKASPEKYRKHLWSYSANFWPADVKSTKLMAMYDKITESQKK

Protein translocase subunit SecA (Escherichia coli (strain K12)), sequence (P10408 whole entry): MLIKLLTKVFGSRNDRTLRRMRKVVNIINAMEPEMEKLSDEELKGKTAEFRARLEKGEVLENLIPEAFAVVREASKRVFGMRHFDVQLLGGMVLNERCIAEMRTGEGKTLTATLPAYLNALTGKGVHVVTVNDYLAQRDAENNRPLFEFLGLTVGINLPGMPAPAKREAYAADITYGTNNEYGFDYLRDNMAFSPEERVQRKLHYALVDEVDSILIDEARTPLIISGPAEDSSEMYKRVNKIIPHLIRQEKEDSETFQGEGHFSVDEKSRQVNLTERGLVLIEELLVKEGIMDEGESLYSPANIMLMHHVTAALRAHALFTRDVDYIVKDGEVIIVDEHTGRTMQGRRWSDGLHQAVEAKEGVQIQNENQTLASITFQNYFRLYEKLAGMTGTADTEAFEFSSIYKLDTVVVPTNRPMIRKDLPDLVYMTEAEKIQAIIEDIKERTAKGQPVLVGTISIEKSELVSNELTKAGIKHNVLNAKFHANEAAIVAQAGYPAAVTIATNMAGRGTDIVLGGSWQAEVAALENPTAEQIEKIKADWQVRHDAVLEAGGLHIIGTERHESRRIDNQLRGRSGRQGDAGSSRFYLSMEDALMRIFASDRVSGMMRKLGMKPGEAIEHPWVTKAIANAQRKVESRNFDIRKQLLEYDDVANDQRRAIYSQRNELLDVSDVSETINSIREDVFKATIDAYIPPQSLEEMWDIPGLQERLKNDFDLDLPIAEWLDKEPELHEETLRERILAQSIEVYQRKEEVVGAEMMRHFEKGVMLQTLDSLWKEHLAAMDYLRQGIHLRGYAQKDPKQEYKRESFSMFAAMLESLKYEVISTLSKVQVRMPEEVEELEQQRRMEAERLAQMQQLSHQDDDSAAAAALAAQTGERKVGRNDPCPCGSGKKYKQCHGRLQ

Row | Structure (SMILES) | Percent Effect [1] | Percent Effect [2] | Percent Effect [3] | Percent Effect [4] | Percent Effect [5] | Percent Effect [6] | Percent Effect ([7]; 30 µM) | Percent Effect ([7]; 33.3 µM) | Percent Effect [8] | Percent Effect [9] | Percent Effect [10] | Percent Effect [11] | Percent Effect [12] | Percent Effect [13]
1 | c1ccc(CN2CC[C@]3(C[C@@H](Oc4ccccn4)CO3)C2)nc1 | -4.14% | 18.7% | -1.57% | -1.39% | -5.45% | -0.394% | -12.4% | 0.233% | 5.02% | 17.7% | -36.4% | 2.13% | 14.1% | -0.948%
2 | CC(C)=CCN1C(=O)[C@H]2CC[C@@H]1CN(Cc1cccnc1N)C2 | 5.73% | 4.17% | 4.65% | 1.92% | 2% | -5.34% | – | 3.53% | 23.7% | 7.39% | -25.3% | 7.37% | 2.56% | 2.83%
3 | CC(=O)N1CCOCC2(CN(Cc3ccccn3)CCO2)C1 (stereo not drawn) | -4.37% | -2.67% | 0.233% | -1.22% | -2.37% | 4.25% | – | 2.33% | 9.74% | -30.1% | -6.22% | 2.08% | 2.5% | -3.93%
4 | CN(C)c1ncc2c(n1)C1(CCN(Cc3ccccc3)C1)COC2 (stereo not drawn) | -2.14% | -5.48% | -5.72% | 3.1% | 1.95% | 2.78% | – | 1.2% | 10.9% | -0.512% | -67% | 5.21% | 3.7% | -6.91%
